Drawing on PubChem BioAssay (NCI), this text covers growth for 26 molecules.

Common to all, as to experiment: NCI-60 one-dose screen, 48 h (100 = growth as untreated, 0 = no growth, -100 = all killed)
What all share (details): 10 µM unless noted

In test [1] the test system is NCI-H23 lung.
Test [2] concerns NCI-H226 lung.
The subject of test [3] is NCI-H322M lung.
The test system of test [4] is HOP-62 NSCLC.
Test [5] has as its system NCI-H460 lung.
Test [6] deals with HOP-92 NSCLC.
Test [7] has as its system NCI-H522 lung.
Test [8] concerns A549/ATCC NSCLC.
Test [9] deals with 786-0 renal.

The panel holds about 83,000 compounds, 20% with a hit somewhere; the sample as a whole holds those more often.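 For each line, cells grew in 96-well plates with the test compound present at a single concentration for 48 hours.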 Values without a mark were called inactive. Activity calls are given as the source filed them. Rule for the calls: active = growth percent below 10; inactive = the rest.

As to `C#C[C@]1(O)CC[C@H]2[C@@H]3CC=C4c5sc(-c6ccccn6)nc5CC[C@]4(C)[C@H]3CC[C@@]21C`, the growth was 81.2% in test [1]; 94.4% in [2]; 90.6% in test [3]; 77.5% in [4]; 75.9% in test [5]; 110% in [6]. Besides, the values for the growth in test [7], in [8] and in test [9] were 91.6%, 85.7% and 24.5%, respectively.
As to `O=C(COc1ccc(/C=C2\SC(=O)NC2=O)cc1)Nc1ccc(C(=O)/C=C/c2cc3ccccc3nc2Cl)cc1`, the growth was 65.3% in test [1]; 74.9% in test [2]; 97.8% in test [3]; 103% in test [4]; 86% in test [5]; 88.2% in test [6]. Further, the growth in [7] was 65.8%; in test [8] it was 78.6%; in test [9], 83.6%.
On to `N/C(=N\OC(=O)CSc1nc2ccccc2s1)c1ccc2ccccc2c1`, for which the growth was 95.3% in [1]; 99.6% in test [2]; 101% in [3]; 92% in test [4]; 108% in [5]; 95.9% in test [6]. Further, the growth in test [7] is 91.2%; in test [8] it was 102%; in test [9], 103%.
As for `CCNC(=O)Oc1ccc(/C(=C(/C)c2ccccc2)c2ccc(OCCN3CCCC3)cc2)cc1`, the growth is 74.6% in [1]; 96.6% in test [2]; 93.2% in [3]; 89.9% in [4]; 76.2% in [5]; 61.9% in test [6]. Further, the growth in test [7] was 83.3%; in test [8] it was 74.9%; in test [9], 36.7%.
`COC1=C(c2ccccc2)C(=O)C(OC)=C(c2ccccc2)C1=O`: the growth is 100% in test [1]; 95.5% in test [2]; 106% in [3]; 89.9% in test [4]; 106% in [5]; 97.6% in [6]. Moreover, the growth in [7] was 83.8%; in test [8], 74.3%; in [9], 99.2%.
`C/C(=N\NC(=O)CSc1nc2sc3c(c2c(=O)n1-c1ccccc1)CCC(C)C3)c1ccc(Cl)cc1` (centres undefined): the growth was 28.2% in [1]; -1.29% (active) in test [2]; 51.3% in [3]; 34.5% in test [4]; 4.18% (active) in [5]; -1.5% (active) in test [6]. Moreover, the growth in test [7] was 22.2%; in [8], 42.5%; in test [9] it was 7.93% (active).
Turning to `CC1(C)CC[C@]2(C(=O)O)CC[C@]3(C)C(=CCC4[C@@]5(C)C[C@@H](O)[C@@H]6OC(c7cccc([N+](=O)[O-])c7)OC[C@@]6(C)C5CC[C@]43C)C2C1` (some centres undefined), the growth in test [1] is 73.6%; in test [2], 77.2%; in test [3], 41.7%; in [4], 65.2%; in test [5], 65.4%; in test [6], 69.1%. The growth was 71.8% in test [7], 37.1% in [8] and 90.9% in test [9].
In the case of `C[C@@H]1C[C@H]2C(=O)OCC(NC(=O)[C@H](Cc3cc(F)cc(F)c3)NC(=O)Nc3ccc(Cl)cc3F)C(=O)N3CCC[C@H]3C(=O)N3CCCC[C@H]3C(=O)N[C@@H](C)C(=O)N2C1` (some centres undefined), the growth in test [1] is 37.9%; in test [2], -4.62% (active); in test [3], 48.3%; in test [4] it was 39.1%; in test [5], 14.8%; in test [6], 9.65% (active). Also, the growth in test [7] was 17.2%; in [8], 25.1%; in [9], 33.6%.
As for `C#C[C@]1(O)CC[C@H]2[C@@H]3CC=C4c5sc(C6CCOCC6)nc5CC[C@]4(C)[C@H]3CC[C@@]21C`, the growth in [1] was 74.4%; in test [2] it was 82.5%; in test [3] it was 84.1%; in [4], 90.5%; in test [5], 79.8%; in test [6] it was 103%. Further, the growth in [7] was 80.8%; in test [8], 73.2%; in [9] it was 62.7%.
As for `CCOc1ccc2nc(NC(=O)Nc3ccccc3C)sc2c1`, the growth in [1] was 76.4%; in [2], 38.3%; in test [3], 87%; in test [4], 49%; in test [5], 42.4%; in [6] it was 126%. Further, the growth in test [7] is 32.7%; in test [8], 54.7%; in test [9], 64.9%.
For the molecule `COc1ccc([C@@H]2[C@@H](O)C(=O)N2c2cc(OC)c(OC)c(OC)c2)cc1Cl`, the growth in test [1] is 28%; in test [2], 33.3%; in test [3], 44.8%; in [4], 24.5%; in [5] it was 2.22% (active); in test [6], -2.92% (active). For the same molecule, the growth in [7] is -8.73% (active); in test [8], 22.2%; in test [9], 18.9%.
`O=C(Nc1ccc(F)cc1)c1cc(-c2ccc(F)cc2F)ccc1O`: the growth is 1.86% (active) in test [1]; 5.87% (active) in test [2]; 9.89% (active) in [3]; 12% in test [4]; 4.82% (active) in [5]; -26.6% (active) in [6]. For the same molecule, the growth is -4.42% (active) in test [7], 30.6% in [8] and 15.5% in test [9].
As for `COc1ccc(C(=O)n2cc(C=O)c3ccccc32)cc1`, the growth in [1] was 101%; in test [2], 96.7%; in test [3] it was 95.2%; in test [4], 124%; in [5] it was 110%; in test [6], 83.1%. Besides, the growth was 98.6% in [7], 98.6% in [8] and 102% in [9].
For `CN1CCN(Cc2ccc(NC(=O)c3cncc(C#Cc4cnc5ccc(O[C@H]6CCOC6)nn45)c3)cc2C(F)(F)F)CC1`, the growth is -53.5% (active) in test [1]; -63.8% (active) in [2]; -36.4% (active) in [3]; -77.7% (active) in test [4]; -77.7% (active) in [5]; -38.3% (active) in test [6]. In addition, the results for the growth in test [7], in test [8] and in test [9] were -72.1% (active), -87.7% (active) and -89.7% (active), respectively.
Turning to `Cc1cc(=O)n2nc(-c3cn(C)c4ccc(Cl)cc34)sc2n1`, the growth in test [1] is 92.1%; in [2] it was 67.3%; in test [3], 97.2%; in test [4], 85.7%; in test [5], 78.6%; in [6] it was 80.1%. Further, the figures for the growth in test [7], in [8] and in [9] were 89.2%, 96.7% and 102%, respectively.
On to `C=C(C)C(=O)O[C@H]1C[C@@]2(C)OC(=CC2=O)/C(CO)=C\[C@H]2OC(=O)C(=C)[C@H]12`, for which the growth in test [1] is -35.2% (active); in test [2], -39.3% (active); in test [3] it was 87.6%; in test [4], 58.9%; in test [5], 12.5%; in test [6], -61.4% (active). For the same molecule, the growth in test [7] was -68.3% (active); in test [8], 65.7%; in test [9] it was -66.5% (active).
Regarding `COc1ccc(-c2oc3cc(O)cc(O)c3c(=O)c2OC)cc1O`, the growth in test [1] is 25.7%; in test [2], 73.6%; in test [3], 41.2%; in test [4], 29.1%; in [5], 8.84% (active); in [6], 41.2%. Further, the growth in test [7] was -21% (active); in [8], 38%; in test [9] it was 38.8%.
Take `CCOC(=O)c1nn(-c2ccc(C)cc2)c(=O)c2c(N)c(C#N)c(-c3ccc(OC)cc3)cc12`: the growth in test [1] is 101%; in test [2], 94.4%; in test [3], 97.4%; in test [4] it was 81.3%; in test [5], 101%; in [6], 91.9%. Also, the growth was 86.7% in test [7], 108% in test [8] and 108% in test [9].
Turning to `C#C[C@]1(O)CC[C@H]2[C@@H]3CC=C4c5sc(Nc6cc(OC)ccc6OC)nc5CC[C@]4(C)[C@H]3CC[C@@]21C`, the growth is 33.9% in [1]; 60.4% in test [2]; 62.2% in test [3]; 41.2% in [4]; 26.6% in test [5]; 51.4% in test [6]. The growth in test [7] was 63.8%; in test [8], 38%; in [9], -2.79% (active).
Turning to `CN1CCN(c2ccc(C(=O)Nc3cccc(-c4cn(-c5ccc(S(N)(=O)=O)cc5)nn4)c3)cc2C(F)(F)F)CC1`, the growth in [1] was 82.2%; in test [2], 96.8%; in test [3] it was 72%; in test [4] it was 85.7%; in [5], 78.8%; in [6], 56.4%. The figures for the growth in [7], in test [8] and in [9] were 90.2%, 91.5% and 52.5%, respectively.
Turning to `O=C(/C=C/c1cccc(O)c1)c1ccc(O)cc1`, the growth in [1] is 72%; in [2] it was 103%; in [3], 88.5%; in [4], 79.9%; in [5], 92.8%; in test [6], 104%. The growth in test [7] was 65.6%; in test [8] it was 90.1%; in test [9], 85%.
With `O=c1cc(-c2ccccc2)nc2sc(-c3c[nH]c4ccc(Br)cc34)nn12`, the growth was 104% in [1]; 87.6% in test [2]; 92.8% in test [3]; 107% in [4]; 106% in [5]; 86% in test [6]. Also, the growth in test [7] was 86.2%; in test [8] it was 97.6%; in test [9], 92.6%.
Consider `CC(=O)Oc1ccc(CCN2C(=O)CSC2=S)cc1`, for which the growth in [1] is 101%; in test [2], 89.4%; in test [3], 99.8%; in test [4] it was 111%; in test [5], 101%; in test [6], 53.7%. In addition, the growth in test [7] is 61.7%; in test [8], 106%; in [9], 79.7%.
In the case of `Cn1c2ccccc2c2c3c(c4c5ccc(Br)cc5oc4c21)C(=O)N(O)C3=O`, the growth in test [1] was 80%; in test [2] it was 70.9%; in [3] it was 96.8%; in [4], 59.8%; in [5], 42.3%; in test [6], 81.6%. Also, the growth in [7] is 48.7%; in [8] it was 85.6%; in test [9] it was 89.8%.
On to `CN(C)C(=O)C1=NC(CO)C(=O)N(c2ccc(Cl)cc2)N1` (centres undefined), for which the growth in test [1] is 104%; in test [2], 105%; in test [3], 98.6%; in test [4], 98.9%; in test [5], 104%; in [6], 91.4%. For the same molecule, the growth in test [7] was 97.1%; in test [8] it was 99%; in [9], 93.9%.
Consider `CCCCCCNC(=O)Oc1ccc(/C(=C(/C)c2ccc(Cl)cc2)c2ccc(OCCN3CCCC3)cc2)cc1`, for which the growth in test [1] is 48.3%; in [2] it was 83.1%; in test [3], 69.2%; in test [4], 65%; in [5] it was -57% (active); in test [6] it was 26%. Also, the growth is 65.3% in test [7], 53.4% in [8] and -28.8% (active) in test [9].
